Results from the supplement of paper PMC8253809.

How the values were obtained:
Assay in all cases: growth inhibition (% activity, log2 RLU normalised to DMSO / staurosporine); higher = more growth inhibition
Conditions in all cases: 33 µM
[1] = tested on: DIPGX29 (H3.3 K27M diffuse intrinsic pontine glioma line)
Method in brief: (§1)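 The growth-inhibition value is the median over replicates. pHGG cell lines and H9-derived neural stem cells on Geltrex-coated 384-well plates received approved drugs by pin tool at a single final concentration of about 33 μM, in triplicate, for 7 days at 37 °C, 5% CO2. CellTiter-Glo luminescence was log2-transformed and normalised per plate to % activity between solvent and positive control wells.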

[2] = tested on: DIPGX37 (H3.3 K27M diffuse intrinsic pontine glioma line)
Method in brief: as §1

[3] = tested on: DIPGX7 (H3.3 K27M diffuse intrinsic pontine glioma line)
Method in brief: as §1

[4] = tested on: DIPGX9 (diffuse intrinsic pontine glioma line)
Method in brief: as §1

[5] = tested on: HGGX39 (paediatric high-grade glioma line)
Method in brief: as §1

[6] = tested on: HGGX6 (H3.3 G34R paediatric high-grade glioma line)
Method in brief: as §1

[7] = tested on: HNSC
Method in brief: as §1

[8] = tested on: SUDIPGIV (diffuse intrinsic pontine glioma line)
Method in brief: as §1

[9] = tested on: SUDIPGVI (diffuse intrinsic pontine glioma line)
Method in brief: as §1

[10] = tested on: SUDIPGXIII (diffuse intrinsic pontine glioma line)
Method in brief: as §1

Row | SMILES | growth inhibition [1] [%] | growth inhibition [2] [%] | growth inhibition [3] [%] | growth inhibition [4] [%] | growth inhibition [5] [%] | growth inhibition [6] [%] | growth inhibition [7] [%] | growth inhibition [8] [%] | growth inhibition [9] [%] | growth inhibition [10] [%]
1 | Cc1nnc(NS(=O)(=O)c2ccc(N)cc2)s1 | 2.52 | 1.32 | 1.72 | 2.78 | 0.783 | -1.19 | 44.8 | 2.1 | 1.77 | -1.87
2 | C[C@H]1C[C@H]2[C@@H]3CCC4=CC(=O)C=C[C@]4(C)[C@H]3C(=O)C[C@]2(C)[C@@]1(O)C(=O)CO | -1.49 | -0.985 | 2.72 | -1.67 | -0.401 | -2.95 | -1.41 | 0.457 | -9.81 | 0.862
3 | CC(=O)Nc1ccccc1 | -2.81 | -0.334 | -1.79 | -2.39 | -2.41 | -0.159 | -3.95 | -0.657 | -5.47 | 0.153
4 | COC(c1ccccc1)(c1ccccc1)[C@H](Oc1nc(C)cc(C)n1)C(=O)O | 1.89 | 2.75 | 1.17 | 0.496 | 2.43 | 1.67 | 1.25 | -2.2 | 2.3 | -15.1
5 | CN(c1nccc(=O)[nH]1)C1CCN(c2nc3ccccc3n2Cc2ccc(F)cc2)CC1 | 2.38 | 2.96 | 2.33 | 1.85 | 4.67 | 3.86 | 1.95 | 0.631 | 3.14 | -15
6 | CCCc1ncc(C[n+]2ccccc2C)c(N)n1 | -4.8 | -1.21 | -0.627 | -2.23 | -2.8 | -3.52 | 7.92 | -2.86 | -5.24 | 0.241
7 | COC(=O)Nc1nc2cc([S+]([O-])c3ccccc3)ccc2[nH]1 (stereo not given) | 4.96 | 6.45 | 4.77 | 5.87 | 4.89 | 4.72 | 19.2 | 6.67 | 5.46 | 0.605
8 | C[C@@H](CN1CC(=O)NC(=O)C1)N1CC(=O)NC(=O)C1 | -0.213 | 0.752 | 1.24 | 0.711 | 0.0185 | -0.816 | 2.52 | -0.536 | -1.35 | -1.67
9 | CN(C)CC/C=C1/c2ccccc2COc2ccc(CC(=O)O)cc21 | 1.93 | 3.18 | 2.2 | 2.77 | 2.27 | 2.49 | -0.124 | -0.355 | 2.4 | 0.825
10 | COc1ccc2cc([C@H](C)C(=O)O)ccc2c1 | -0.22 | -1.1 | -0.43 | 0.193 | -0.312 | 0.298 | 0.9 | -2.72 | 0.358 | 0.579
11 | CN(C/C=C/c1ccccc1)Cc1cccc2ccccc12 | 1.23 | -0.956 | -0.0716 | 1.9 | 1.84 | 2.12 | -1.49 | 0.156 | 1.27 | 0.316
12 | Cc1cc(C(C)(C)C)c(O)c(C)c1CC1=NCCN1 | 0.231 | 3.01 | 1.52 | 2.19 | 1.3 | 0.112 | 0.146 | 1.18 | 1.88 | 0.459
13 | c1ccc2c(c1)CCCC2C1=NCCN1 (stereo not given) | 1.99 | 2.84 | 1.62 | 2.1 | 2.48 | 2.7 | 8.78 | 3.45 | 2.93 | 0.717
14 | CNNCc1ccc(C(=O)NC(C)C)cc1 | 2.14 | -0.517 | 2.87 | 1.95 | 3.29 | 0.0869 | 6.38 | -0.464 | 2.55 | -0.216
15 | O=C(C1CCCCC1)N1CC(=O)N2CCc3ccccc3C2C1 (stereo not given) | 0.382 | 3.23 | 1.04 | 1.99 | 2.3 | 0.441 | 3.24 | -1.19 | 3.33 | -0.635
16 | CCCCC(CC)CN=C(N)N=C(N)NCCCCCCNC(N)=NC(N)=NCC(CC)CCCC (stereo not given) | 57.1 | 60.6 | 58.2 | 57.3 | 58.4 | 59.5 | 67.8 | 59.4 | 60.2 | 69.8
17 | CCOC(=O)[C@H](CCc1ccccc1)N[C@@H](C)C(=O)N1C(=O)N(C)C[C@H]1C(=O)O | -1.26 | 0.599 | -0.344 | -0.304 | -1.03 | -1.84 | 1.56 | -1.04 | -1.53 | 1.71
18 | CCN[C@@H]1C[C@H](N)[C@@H](O[C@H]2OC(CN)=CC[C@H]2N)[C@H](O)[C@H]1O[C@H]1OC[C@](C)(O)[C@H](NC)[C@H]1O | 0.443 | 3.8 | 2.72 | 2.1 | 2.39 | -0.182 | 8.55 | 3.28 | 2.97 | 2.03
19 | CC/C(=C(\c1ccccc1)c1ccc(OCCN(C)C)cc1)c1ccccc1 | 7.72 | 1.28 | 12.1 | 3.63 | 11.1 | 10.5 | 21 | 7.38 | 5.56 | 2.99
20 | O=C(O)Cc1cc(I)c(Oc2ccc(O)c(I)c2)c(I)c1 | 1.55 | 4.31 | 0.436 | 0.952 | 2.17 | 1.33 | -1.43 | 3.33 | 2.21 | -14.4
21 | O=C1O[C@H]([C@@H](O)CO)C(O)=C1O | -0.099 | 2.39 | 0.0255 | -1.21 | 1.99 | -2.25 | 2.06 | 0.144 | -0.209 | -0.259
22 | CC(C)C(=O)Oc1ccc(CO)cc1[C@H](CCN(C(C)C)C(C)C)c1ccccc1 | 0.102 | -1.82 | 0.436 | 0.893 | 1.59 | -1.41 | 0.95 | -0.518 | 1.55 | 0.403
